“And” between values parts separate entries of the source, which are not always exact repeats. Equal values may be shown once. Records with an inconclusive call do not appear. Where a call stands in place of a potency, no number is given. More than one record can exist for a structure, and the calls need not agree. The source made the active and inactive calls. Calls come from the whole dose curve.
Assay: qHTS assay to identify small molecule agonists of H2AX - cell viability counter screen (AID 1224847); note: nearly all actives have a fitted effect of over 30% in size; for activity change, negative = cytotoxicity: top concentration of the series differs between compounds
Details: CHO-K1 viability, CellTiter-Glo luminescence, 3 h; series mostly up to 154 µM
From the text: National Center for Advancing Translational Sciences [NCATS]
NIH Chemical Genomics Center [NCGC]
U.S. Environmental Protection Agency [EPA]
National Institutes of Environmental Health Sciences [NIEHS]
National Toxicology Program [NTP]
U.S. Food and Drug Administration [FDA]
HTRF phospho-H2AX (Ser139) assay (Cisbio Bioassays, US) enables the quantitative detection of the histone variant H2AX when phosphorylated on serine 139. When double-stranded DNA breaks, either by ionizing radiation or endogenous physiological processes, H2AX becomes phosphorylated at Ser139. This phospho-Ser139 serves as a sensitive biomarker for the detection of such breaks, localizing the site of DNA repair. So, HTRF phospho-H2AX Ser139 is a pertinent assay to study genome stability, the cell cycle, DNA repair, and it serves as a biomarker for cancer, and to understand aging. Wild type CHO-K1 cells were used to identify the inducers of Phospho-H2AX Ser 139 from the Tox21 compound collections. Also cytotoxicity of the Tox21 10K compound library against the CHO-K1 cell line was tested by measuring the cell viability using CellTiter-Glo assay (Promega, Madison, WI).
Tox21 Assay Protocol Summary:
The CHO-K1 cells suspended in culture medium containing 10% FBS were dispensed at 1000 cells/ 3 ul/well in 1536-well white wall/solid bottom plates (Greiner Bio-One North America, NC) using a Multidrop Combi (Thermo Fisher Scientific Inc., Waltham, MA). After the assay plates were incubated at 37C overnight, 23 nl of compounds at 15 concentrations (from 5-48 columns) or positive control (from 1 to 4 columns) were transferred to the assay plates using a Pintool station (Wako, San Diego, CA) into each well resulting in a final DMSO concentration of 0.76%. After 3hr incubation at 37C, 3 uL/well CellTiter-Glo luminescent cell viability reagent (Promega Corporation, Madison, WI) was added using a Flying Reagent Dispenser (FRD) (Aurora Discovery, CA). After incubation at room temperature for 30 min, the luminescence intensity was read using a ViewLux plate reader (PerkinElmer, Waltham, MA).
Potency is the fitted concentration of half-maximal effect.

Row | Structure (SMILES) | Potency | activity change, negative = cytotoxicity
1 | CC(=O)OCC(=O)[C@@]12N=C(C)O[C@@H]1C[C@H]1[C@@H]3CCC4=CC(=O)C=C[C@]4(C)[C@H]3[C@@H](O)C[C@@]12C | inactive | –
2 | C=C(C)C(=O)OCCOCCOCCOC(=O)C(=C)C | inactive | –
3 | CCCCCCCCC/C=C/CC1CC(=O)OC1=O (stereo not given) | inactive | –
4 | CCCCCCCCCCCCOCCO | inactive | –
5 | CCC(O)OCCCOC (stereo not given) | inactive | –
6 | CC1=C(C)S(=O)(=O)CCS1(=O)=O | inactive | –
7 | CC1CCC(C(C)C)C(O)C1 (stereo not given) | inactive | –
8 | Cc1occc(=O)c1O | inactive | –
9 | COc1cc(Cc2cnc(N)nc2N)cc(OC)c1OC | inactive | –
10 | CN(C)CCCN | inactive | –
11 | C=CCOC(=O)c1ccccc1C(=O)OCC=C | inactive | –
12 | CCCCCOC(C)=O | inactive | –
13 | CCN(CC)CCCC(C)Nc1ccnc2cc(Cl)ccc12 (stereo not given) | – | 0.575% [at 14 µM] (inactive) and -2.97% [at 31.6 µM] (inactive)
14 | O=C(O)CCCC[C@@H]1SC[C@@H]2NC(=O)N[C@@H]21 | inactive | –
15 | Cc1cc(C)c(C)cc1C | inactive | –
16 | CC1=CCC2CC1C2(C)C (stereo not given) | inactive | –
17 | Cc1cnc(C(=O)NCCc2ccc(S(=O)(=O)NC(=O)NC3CCCCC3)cc2)cn1 | inactive | –
18 | C[C@H]1C[C@@H]2[C@H]([C@@H](O)C[C@@]3(C)[C@H]2CC[C@]3(O)C(=O)CO)[C@@]2(C)C=CC(=O)C=C12 | inactive | –
19 | O=c1[nH]c(=O)n([C@H]2C[C@H](O)[C@@H](CO)O2)cc1Br | inactive | –
20 | Cc1cccc(O)c1 | inactive | –

Row | Structure (SMILES) | Potency | activity change, negative = cytotoxicity
21 | C=CCNC(N)=S | inactive | –
22 | CCCCCC1=CCCC1=O | inactive | –
23 | CC(c1cc2ccccc2s1)N(O)C(N)=O (stereo not given) | inactive | –
24 | CCCCCC(N)=O | inactive | –
25 | CCCCCCCCCCCCS | inactive | –
26 | CCCCC(CC)COC(=O)CS (stereo not given) | inactive | –
27 | CCCCCCOCCO | inactive | –
28 | ON=C1CCCCC1 | inactive | –
29 | CC[C@H](C)C(=O)O[C@H]1C[C@@H](C)C=C2C=C[C@H](C)[C@H](CC[C@@H]3C[C@@H](O)CC(=O)O3)[C@H]21 | 115 µM (active) and inactive | –
30 | CCCC(C)=O | inactive | –
31 | COS(C)(=O)=O | inactive | –
32 | O=C(O)[C@H](O)[C@@H](O)[C@H](O)[C@H](O)CO | inactive | –
33 | CCOC(=O)NNc1nncc2ccccc12 | inactive | –
34 | C#C[C@]1(O)CC[C@H]2[C@@H]3CCC4=CC(=O)CC[C@@H]4[C@H]3CC[C@@]21C | inactive | –
35 | c1ccc(OCCOc2ccccc2)cc1 | inactive | –
36 | O=c1[nH]nnc2ccccc12 | inactive | –
37 | CC(=O)CC(=O)Nc1ccccc1C | inactive | –
38 | COc1ccc(Nc2ccccc2)c(C)c1 | inactive and 101 µM (active) | –
39 | CCCCCC/C(C=O)=C\c1ccccc1 | inactive | –
40 | COc1ccc(Cl)cc1C(=O)NCCc1ccc(S(=O)(=O)NC(=O)NC2CCCCC2)cc1 | inactive | –
